Source: PubChem
Cycloheximide cs: Cycloheximide Counterscreen for Small Molecule Inhibitors of Shiga Toxin; cell reporter, cycloheximide protein synthesis inhibition counterscreen; max response, %; 12% of 300,000 active; in the data active = max response mostly above about 13%, no sharp cut-off; inactive = mostly below about 14%; also: read at 38.3 µM for the half of the compounds with a filed dose; 0% is about no effect
Pf growth 48h: Primary qHTS for delayed death inhibitors of the malarial parasite plastid, 48 hour incubation | P. falciparum luciferase growth in erythrocytes, 48 h | Potency, µM (series often up to 28.7 µM), inactives show top-dose activity change, negative = inhibition, most hits filed as inhibitors | 5.9% of 310,000 active; also: potency is read from the fitted curve at half-maximal effect; % is scaled to controls: 0 for no effect and ±100 for the full control effect
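First compound was added to culture medium, then infected red cells at 0.1% parasitemia and 2% hematocrit (final). After incubation at 37 C under 5% CO2, luciferase detection reagent was dispensed and light output recorded.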
Pf growth 96h: Primary qHTS for delayed death inhibitors of the malarial parasite plastid, 96 hour incubation. AID 504834, 2011. P. falciparum luciferase reporter growth, 96 h. 6.9% of 320,000 active. Potency, µM (series often up to 28.7 µM), without a hit: at the highest dose activity change, negative = inhibition, actives largely listed as inhibitors; also: potency is read from the fitted curve at half-maximal effect; % is scaled to controls: 0 for no effect and ±100 for the full control effect
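Delayed-death screen, second-generation endpoint: infected erythrocytes, 2% hematocrit, 0.05% parasitemia final; 96 hours at 37 C, 5% CO2; luciferase detection reagent; luminescence decrease equals reduced growth.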
Shiga toxin inh: A qHTS for Small Molecule Inhibitors of Shiga Toxin; Vero cells, Shiga toxin protein synthesis inhibition reporter; inhibition, % at 38.7 µM; 9.2% of 290,000 active; AID 2315, 2010; in the data active = inhibition mostly above about 28%, no sharp cut-off; inactive = mostly below about 43%; also: 0% is about no effect
LmPK inhibitor: qHTS Assay for Inhibitors of Leishmania Mexicana Pyruvate Kinase (LmPK) | 0.37% of 290,000 active | Q27686 | Potency, µM (series often up to 57.5 µM), for the others: at the highest dose activity change, negative = inhibition, actives largely listed as inhibitors | purified LmPK, Kinase-Glo ATP luminescence, 1 h; also: potency is read from the fitted curve at half-maximal effect; % is scaled to controls: 0 for no effect and ±100 for the full control effect
Target sequence (Q27686 whole entry, looked up): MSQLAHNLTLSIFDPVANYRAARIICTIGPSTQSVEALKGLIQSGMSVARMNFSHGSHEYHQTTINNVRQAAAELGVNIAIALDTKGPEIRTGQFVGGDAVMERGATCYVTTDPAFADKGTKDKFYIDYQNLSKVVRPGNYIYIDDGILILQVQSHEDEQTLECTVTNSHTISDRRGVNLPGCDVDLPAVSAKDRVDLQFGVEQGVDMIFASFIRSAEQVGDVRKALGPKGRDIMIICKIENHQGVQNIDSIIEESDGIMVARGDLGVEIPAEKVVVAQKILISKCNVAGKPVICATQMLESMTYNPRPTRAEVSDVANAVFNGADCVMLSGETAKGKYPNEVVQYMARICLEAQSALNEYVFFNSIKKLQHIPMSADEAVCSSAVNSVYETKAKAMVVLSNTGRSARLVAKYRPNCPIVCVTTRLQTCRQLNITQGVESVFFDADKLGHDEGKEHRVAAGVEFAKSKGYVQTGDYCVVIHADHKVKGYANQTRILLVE
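Kinase-Glo luminescence read after 1 h RT reaction of 0.1 nM LmPK with 0.5 mM PEP and 0.1 mM ADP. Activity scaled between uninhibited and enzyme-free controls.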
* = called active by the depositor; i = inactive; ? = inconclusive; . = no result given; [ ] = dose if it differs, or a comment. Most compounds without a hit are left out; they make up all but 22% or so of the library. Unless noted, calls follow the shape of the dose curve; as a rule, active = well fitted inhibition curve with a large enough effect; inconclusive = small, poorly fitted or top-dose-only effect, or another doubt; inactive = no such curve, though single readings can be large or run the other way.

SMILES	Cycloheximide cs	Pf growth 48h	Pf growth 96h	Shiga toxin inh	LmPK inhibitor
COc1ccc(-n2c(SCc3ccccn3)nc3c(c2=O)SCC3)cc1OC	-3	?	?	-10	7%[11.5 µM]
O=C(CC(=O)Nc1nc(C23CC4CC(CC(C4)C2)C3)cs1)NCCO	1	13µM*	9.3µM*	13	0%
O=C(Nc1nccs1)c1ccc(COc2ccc(F)cc2)o1	32*	55%	-9%	52	4%
CCn1cc(CN2CCc3c([nH]c4ccccc34)C2c2cccc(OC)c2OC)c(C)n1 (centres undefined)	1	12µM*	0%	28	2%
CCCCN(C(=O)C1CC(=O)N(c2ccc(CC)cc2)C1)c1c(N)n(CCC)c(=O)[nH]c1=O (centres undefined)	.	17%	17%	.	.
COc1cc(CN2CCN(c3cc(C)ccc3C)CC2)ccc1O	-3	10µM*	.	-7	0%
Cc1cc(C(=O)CSc2nnc(-c3cccnc3)n2-c2ccccc2F)c(C)n1CC1CCCO1 (centres undefined)	1	.	15µM*	13	0%
CC1CCN(C(=O)CCl)CC1	-4	5.2µM*	5.9µM*	14	2%
O=C(CSc1nnc(C2CCCCC2)o1)N1CCCCC1	31*	13%	30%	81*	-3%
CC(=O)Nc1ccc(NC(=S)NC(=O)/C=C/c2ccc(Cl)cc2)cc1	-2	2%	5%	-5	-4%
Cc1c(C(=O)C(=O)NCCCn2ccnc2)c2ccccc2n1C	-4	?	33%	-9	-9%
O=C(NCCc1nc2ccccc2[nH]1)c1cc([N+](=O)[O-])cc([N+](=O)[O-])c1	-2	4.7µM*	?	-4	3%
O=C(COc1ccc(Cl)cc1Cl)N(c1ccccn1)C1CCCCC1	30*	?	121%	32	2%
Cc1ccc(N2CS(=O)(=O)/C(=C/N(C)C)C2=O)cc1	38*	2.6µM*	219%	77*	-20%
CCOc1ccc(C(c2c(C)[nH][nH]c2=O)c2c(C)[nH][nH]c2=O)cc1OC	-6	?	?	-18	-1%
C[C@@](O)(/C=C/[C@H]1CC=CC(=O)O1)[C@@H](C[C@@H](O)\C=C/C=C\C=C\CO)OP(=O)(O)O	12	.	.	i	.
O=C(Nc1cccc(O)c1)c1cc(-c2ccco2)on1	22*	56%	133%	49*	?
CC(NCCC1(Cc2ccccc2Cl)CCOC(C)(C)C1)c1cccs1 (centres undefined)	-1	?	12µM*	-11	-6%
CCn1c(O)c(C=Nc2ccccc2)n(-c2ccccc2)c1=S	32	11%	.	21	4%
O=C(c1ccc(=O)[nH]c1)N1CCN(S(=O)(=O)c2ccc3ccccc3c2)CC1	.	32%	-4%	.	.
COc1ccc(-c2nc3ccccc3c(=O)n2CC(C)C)cc1	-4	22%	9%	-6	6%
C/C(O)=C(/C#N)c1nc2ccccc2[nH]1	-1	37%	-13%	-4	-1%
Oc1c(N=NC(=S)Nc2ccccc2F)c2ccccc2n1Cc1cccc(Cl)c1	9	?	14%	11	-2%
CC(=O)c1ccc(NC(=S)NC(=O)/C=C/c2ccccc2)cc1	24*	22%	11%	38*	-2%
O=C1NC(=O)N(Cc2ccco2)C(=O)/C1=C/C=C/c1ccco1	0	12%	?	-4	2%
SMILES	Cycloheximide cs	Pf growth 48h	Pf growth 96h	Shiga toxin inh	LmPK inhibitor
Cc1ccc(C)c(C(=O)CSc2n[nH]c(C)n2)c1	6	-38%	?	-27	3%
COCC(=O)n1nc(-c2ccccc2)nc1NCc1ccccc1	25*	3%	?	63	3%
O=C(CSc1nc2ccccc2s1)Nc1nccs1	15	14%	100%	11	1%
COc1ccccc1OCCCn1cc(C(=O)c2ccco2)c2ccccc21	35*	?	17%[5.75 µM]	143*	10%
O=C(Nc1ccc(N2CCCC2)cc1)C(Cl)c1ccccc1 (centres undefined)	32*	?	67%	70*	-19%
COCC(=O)Nc1ccc(C(=O)Nc2ccccc2Cl)cc1	33*	76%	193%	92*	-9%
COc1c(C(=O)NNC(=O)c2ccccc2Cl)csc1Br	49*	87%	134%	76*	-1%
Cc1ccc(NC(=O)CN(C)C(=O)/C=C/c2cccc(F)c2)cc1	6	-6%	0%	-10	0%
CC(C)C(c1nnnn1C1CCCCC1)N1CCc2ccccc2C1 (centres undefined)	-2	15µM*	8%[5.75 µM]	27	1%
CC(NCc1ccc(F)cc1)C(=O)NC1CCCCC1 (centres undefined)	7.1*	24%	-6%	53*	1%
O=C(Cn1cnnn1)NC1CCCN(Cc2ccccc2F)C1 (centres undefined)	1	15%	5.2µM*	-5	0%
O=C(N/N=C/C(Br)=C/c1ccccc1)c1ccccc1F	34*	?	?	86*	-5%
O=C1Nc2ccccc2C1(O)c1ccccc1 (centres undefined)	34	-1%	0.1µM*	40	-3%
COCc1c(C(=O)OCC(=O)N2CCCC2=O)oc2ccccc12	.	-10%	-5%	.	.
COC(=O)c1ccccc1NC(=O)c1cc(C)no1	-5	?	5%	-5	0%
Cc1ccccc1CN1CCN(C(=O)CC(C)C)CC1	-2	31%	10µM*	.	24%
CC(OC(=O)CCCSc1nc2ccccc2s1)C(=O)NC(N)=O (centres undefined)	-6	4%	-10%	-6	2%
O=S(=O)(NCC1CCCO1)c1ccc(-c2ccc(Cl)cc2)cc1 (centres undefined)	17*	0%	42%	20	3%
C=C(C)CNC(=S)N/N=C/c1ccc(N2CCOCC2)cc1	-3	?	?	13	-1%
O=[N+]([O-])c1ccc2c(c1)C(N1CCOCC1)/C(=C/COc1ccc(Cl)cc1Cl)O2 (centres undefined)	1	12µM*	?	13	7%
CC(C)[C@@H]1NC(=O)[C@H](CCCCN)NC(=O)[C@@H](Cc2c[nH]c3ccccc23)NC(=O)[C@H](Cc2ccc(O)cc2)NC(=O)[C@@H](NC(=O)[C@H](N)Cc2ccccc2)CSSC[C@@H](C(=O)N[C@@H](Cc2c[nH]c3ccccc23)C(N)=O)NC1=O	-15	.	.	-9	.
O=C(OC[C@@H](O)CO)c1ccccc1Nc1ccnc2cc(Cl)ccc12	.	?	1.6µM*	.	.
COc1ccc(C(=O)NCCN2CCCC2)cc1[N+](=O)[O-]	-2	?	2.6µM*	-41	2%
